From PubChem BioAssay AID1159580 (chemical genetic matrix, 2015)
Among all 5,500 compounds or so, about 2,000 (36%) were called active. Not shown: some 18% with an inconclusive outcome. No stated cut-off is given here; in the data, active means normalized growth mostly below about 0.91 (no sharp cut-off); inconclusive means no clear call, values can overlap the other calls; inactive means mostly above about 0.92. The list shows a part of the results.

Assay: chemical genetic growth profiling, strain panel (AID 1159580);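 further: tested at 20 µM; growth read once vehicle control cultures reached saturation at 30 °C; 1 = growth at the plate median or of vehicle wells; lower values mean less growth of the strain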
Settings: S. cerevisiae deletion strains, growth OD

Measured: normalized growth

CC(C)c1cccc(O)c(=O)c1
active: locus YAL021C, strain ccr4, active compounds read low 0.0678 | locus YAL026C, strain drs2, active compounds read low 0.0622 | locus YAL030W, strain snc1, active compounds read low 0.0616 | locus YBL061C, strain skt5, active compounds read low 0.0689 | locus YBR009C, strain hhf1, active compounds read low 0.0635 | locus YBR023C, strain chs3, active compounds read low 0.0691 | locus YBR171W, strain sec66, active compounds read low 0.0935 | locus YBR231C, strain swc5, active compounds read low 0.0694 | locus YBR279W, strain paf1, active compounds read low 0.0689 | locus YCL011C, strain gbp2, active compounds read low 0.0593 | locus YCL016C, strain dcc1, active compounds read low 0.0739 | locus YCL069W, strain vba3, active compounds read low 0.0926 | locus YCR088W, strain abp1, active compounds read low 0.0649 | locus YDL005C, strain med2, active compounds read low 0.0881 | locus YDL040C, strain nat1, active compounds read low 0.0703 | locus YDR001C, strain nth1, active compounds read low 0.0642 | locus YDR069C, strain doa4, active compounds read low 0.0633 | locus YDR137W, strain rgp1, active compounds read low 0.0985 | locus YDR159W, strain sac3, active compounds read low 0.0917 | locus YDR195W, strain ref2 0.166 | locus YDR297W, strain sur2, active compounds read low 0.0622 | locus YDR334W, strain swr1, active compounds read low 0.0664 | locus YDR335W, strain msn5, active compounds read low 0.0638 | locus YDR392W, strain spt3, active compounds read low 0.0887 | locus YEL003W, strain gim4, active compounds read low 0.0581 | locus YEL037C, strain rad23, active compounds read low 0.0615 | locus YEL061C, strain CIN8 (second series), active compounds read low 0.0653 | locus YER015W, strain faa2, active compounds read low 0.0615 | locus YER016W, strain bim1, active compounds read low 0.067 | locus YER111C, strain swi4, active compounds read low 0.0815 | locus YER155C, strain BEM2 (second series), active compounds read low 0.0927 | locus YFR010W, strain ubp6, active compounds read low 0.072 | locus YGL167C, strain pmr1, active compounds read low 0.091 | locus YGL173C, strain kem1, active compounds read low 0.0718 | locus YGL227W, strain vid30, active compounds read low 0.0687 | locus YGL240W, strain doc1, active compounds read low 0.0871 | locus YGL253W, strain hxk2, active compounds read low 0.0611 | locus YHR013C, strain ard1, active compounds read low 0.113 | locus YHR027C, strain rpn1, active compounds read low 0.0609 | locus YHR030C, strain SLT2, active compounds read low 0.126 | locus YHR079C, strain IRE1, active compounds read low 0.146 | locus YHR142W, strain chs7, active compounds read low 0.0743 | locus YJL092W, strain hpr5, active compounds read low 0.0677 | locus YJL095W, strain BCK1 (second series), active compounds read low 0.0581 | locus YJL095W, strain BCK1, active compounds read low 0.145 | locus YJL115W, strain asf1, active compounds read low 0.0902 | locus YJL129C, strain trk1, active compounds read low 0.0856 | locus YJL154C, strain vps35, active compounds read low 0.0621 | locus YJL164C, strain tpk1, active compounds read low 0.0686 | locus YJL166W, strain qcr8, active compounds read low 0.0625 | locus YJR066W, strain TOR1, active compounds read low 0.0572 | locus YKL160W, strain elf1, active compounds read low 0.0788 | locus YKR026C, strain gcn3, active compounds read low 0.0743 | locus YKR091W, strain srl3, active compounds read low 0.0697 | locus YLL001W, strain dnm1, active compounds read low 0.0706 | locus YLL026W, active compounds read low 0.0634 | locus YLL041C, strain sdh2, active compounds read low 0.0616 | locus YLR027C, strain aat2, active compounds read low 0.0581 | locus YLR113W, strain HOG1, active compounds read low 0.217 | locus YLR221C, strain rsa3, active compounds read low 0.059 | locus YLR258W, strain gsy2, active compounds read low 0.0639 | locus YLR262C, strain YPT6 (second series), active compounds read low 0.0819 | locus YLR320W, strain mms22, active compounds read low 0.0828 | locus YLR342W, strain FKS1, active compounds read low 0.0743 | locus YLR357W, strain rsc2, active compounds read low 0.136 | locus YLR370C, strain arc18, active compounds read low 0.0652 | locus YLR384C, strain iki3, active compounds read low 0.0711 | locus YML120C, strain ndi1, active compounds read low 0.0618 | locus YMR058W, strain fet3, active compounds read low 0.0629 | locus YMR125W, strain sto1, active compounds read low 0.0871 | locus YMR129W, active compounds read low 0.0613 | locus YMR205C, strain PFK2, active compounds read low 0.091 | locus YMR231W, strain pep5, active compounds read low 0.0803 | locus YNL071W, strain lat1, active compounds read low 0.0663 | locus YNL183C, strain NPR1, active compounds read low 0.0186 | locus YNL209W, strain ssb2, active compounds read low 0.0585 | locus YNL248C, strain rpa49, active compounds read low 0.0753 | locus YNL322C, strain KRE1 (second series), active compounds read low 0.068 | locus YNR049C, strain mso1, active compounds read low 0.0605 | locus YOR001W, strain rrp6, active compounds read low 0.0684 | locus YOR070C, strain gyp1, active compounds read low 0.123 | locus YOR080W, strain dia2, active compounds read low 0.0682 | locus YOR083W, strain WHI5, active compounds read low 0.0692 | locus YOR106W, strain vam3, active compounds read low 0.0676 | locus YOR231W, strain MKK1, active compounds read low 0.134 | locus YOR265W, strain rbl2, active compounds read low 0.0639 | locus YOR270C, strain vph1, active compounds read low 0.101 | locus YOR290C, strain snf2, active compounds read low 0.0651 | locus YPL051W, strain arl3, active compounds read low 0.0708 | locus YPL078C, strain atp4, active compounds read low 0.0754 | locus YPL106C, strain sse1, active compounds read low 0.111 | locus YPL240C, strain hsp82, active compounds read low 0.0667 | locus YPL256C, strain CLN2, active compounds read low 0.121
